Experimental findings from PubChem BioAssay AID624483 (NMMLSC, 2012) are described below.

Hit rate of the full screen: of about 360,000 compounds, about 11,000 (3.1%) were called active. Another 2% or so got no clear call; they are omitted. What follows is part of a selection rich in actives, with near analogues and random picks from the rest. Values without a mark were called inactive. Rule as the data show it: active = fluorescence intensity above about 16000; inconclusive = no clear call, values can overlap the other calls; inactive = below that.

This assay can be described thus: counter-screen for toxin protease inhibitors: compound fluorescence, primary screen, artefact control for toxin protease inhibitor project, biochemical, multiplex microsphere, HTS (AID 624483). The note with it: compound autofluorescence counterscreen, microsphere flow cytometry; stronger effect = higher value.
For `O=C(CSc1ccc(/C=N/NC(=O)c2cccc(F)c2)o1)Nc1ccccc1`, the fluorescence intensity was 8800.
With `N#Cc1ccccc1-n1c(N)c(C(=O)N2CCCC2)sc1=S`, the fluorescence intensity is 9660.
Under `CC(NC(=O)c1ccco1)C(=O)Nc1nc(-c2ccccn2)cs1` (stereo not given) stands 20700 (active); under `O=C1Nc2ccccc2NC(c2ccc3c(c2)OCO3)=C1N(Cc1ccc(F)cc1)C(=O)c1ccco1`, 5250.
Under `Cc1ccc(-c2noc(CC(c3ccccc3)c3ccccc3)n2)cc1` stands 4240; under `CN(C)Cc1c(O)ccc2occ(C(O)c3ccccc3)c12` (stereo not given), 2380; under `COc1ccc(C(O)c2nc(-c3ccc4c(c3)OCO4)cs2)cc1` (stereo not given), 2970.
Under `COC(=O)[C@]12CCCCC=C1N(Cc1ccco1)C(=O)[C@H](CC(=O)NCCCCc1ccccc1)C2` stands 5100; under `CCOc1cc(-c2cc(-c3ccc(OC)cc3)nc(N)c2C#N)ccc1O`, 24300 (active).
For the molecule `CCN(CC(=O)NC(=O)NCc1ccccc1)Cc1nc2ccccc2c(=O)[nH]1`, the fluorescence intensity was 4790.
The result for `CCN(CC(=O)Nc1c(F)cccc1F)C(=O)c1cnc(C)cn1` reads 4920; that for `COC(=O)C1C(=O)NCC1c1ccc(C)cc1` (stereo not given), 15900; that for `O=c1c2ccccc2nnn1CSc1nnnn1-c1ccccc1`, 16800 (active).
Under `CCS(=O)(=O)Nc1ccc(C2=NN(S(=O)(=O)c3ccc(F)cc3)C(c3ccco3)C2)cc1` (stereo not given) stands 17100 (active); under `CCC(C)[C@H](NC(=O)N1c2ccccc2NC(=O)[C@@H]1C(C)C)C(=O)N[C@@H](Cc1ccccc1)C(=O)O` (stereo not given in full), 3920; under `COC(=O)c1ccc(CN2CCC(CO)(Cc3ccc(OC)cc3)CC2)cc1`, 3600.
Under `COC(=O)c1ccccc1Sc1c(/C=N/OCc2ccc(Cl)cc2)c(C(F)(F)F)nn1C` stands 2910; under `Cc1ccc(S(=O)(=O)Nc2ccc3ncccc3c2)cc1`, 22700 (active).
As for `Cc1cc(C)cc(NC(=O)CSCc2cnn(-c3ccccc3)c2-n2cccc2)c1`, the fluorescence intensity was 3720.
For the molecule `O=C1[C@@H](c2ccccc2)[C@@H](c2ccccc2)N1c1cccnc1`, the fluorescence intensity was 3340.
The result for `COc1cccc(OCCOc2cccc(/C=N/n3cnnc3)c2)c1` reads 23900 (active); that for `O=S(=O)(NCc1ccccn1)c1ccc(F)cc1`, 11500; that for `COC(=O)c1sccc1NC(=O)CC1C(=O)NCCN1C(=O)Nc1ccc(F)cc1F` (stereo not given), 6320.
`O=C(NCCCNC(=O)c1ccccc1Cl)c1cnccn1`: the fluorescence intensity was 4420.
The result for `Cc1ccc([C@@H]2CC(=O)[C@@H]3CN(S(=O)(=O)c4ccc(C)cc4)[C@H](c4ccccc4F)C[C@@H]3N2S(=O)(=O)c2ccc(Cl)cc2)cc1` reads 5790; that for `Cn1c(SCC(=O)Nc2nccs2)nnc1-c1cccnc1`, 4450.
Consider `CC(OC(=O)CN1C(=O)c2ccccc2C1=O)C(=O)c1ccccc1` (stereo not given), for which the fluorescence intensity was 8630.
The result for `COc1ccc2oc(=O)c(C(=O)O)cc2c1` reads 20900 (active); that for `Cc1cccc(C)c1N1CCN(S(=O)(=O)N2CCCCC2)CC1`, 3490; that for `CCOC(=O)Nc1ccc2c(c1)N(C(=O)CN1CCN3CCCC3C1)c1ccccc1CC2` (stereo not given), 18500 (active).
The result for `COc1ccc(-c2cc3c(c4c2ccn4C)C2CCC3C2)cn1` (stereo not given) reads 2710; that for `O=C(NCc1ccc(F)cc1)c1cc(C2CCCCN2C(=O)c2cccs2)on1` (stereo not given), 3580.
The result for `CN(C)/C=C(\C#N)C(=O)c1cccnc1Oc1ccc(F)cc1F` reads 24800 (active).
On to `CCc1nc2c(OCc3ccc(Cl)cc3Cl)cccn2c1N(C)C(=O)C(C)C`, for which the fluorescence intensity was 4460.
Regarding `COC(=O)c1ccc(C)c(NC(=O)Cn2c(C)csc2=O)c1`, the fluorescence intensity was 3770.
Take `CCCS(=O)(=O)NC(=O)C1(C)CCCN(C(=O)c2cc(C)on2)C1` (stereo not given): the fluorescence intensity is 3970.
`O=C(Nc1ccc2c(c1)OCCO2)C1c2ccccc2OCC(=O)N1Cc1ccccn1` (stereo not given): the fluorescence intensity was 5110.
The result for `COc1ccc(Cn2c(=S)[nH]c3cc(C(=O)NCCCN4CCOCC4)ccc3c2=O)cc1` reads 5500.
Take `COc1ccc(CCCNC(=O)C2Cc3c(-c4cccc(C(N)=O)c4)ccnc3O2)cc1` (stereo not given): the fluorescence intensity was 3760.
The result for `COC(=O)c1ccc2nc(-c3ccc(F)cc3)c(Cc3ccc(C)cc3)n2c1` reads 7460; that for `COc1ccc(C)cc1NC(=O)CSc1ccc(Cl)cc1`, 2540; that for `O=c1c2ccccc2nc(N/N=C/c2ccccc2)n1O`, 24900 (active).
`CC1(C(=O)NS(=O)(=O)c2cccs2)CCN1C(=O)Cc1ccc(-c2ccccc2)cc1` (stereo not given): the fluorescence intensity was 3400.
As to `C/C(COc1ccccc1)=N\NC(=O)c1nnn(-c2nonc2N)c1-c1ccc(C)cc1`, the fluorescence intensity was 2830.
The result for `CCc1nc2c(OCCC3CCCCC3)cccn2c1N(C)C(=O)c1ccco1` reads 3130; that for `CCCNC(=O)CN(Cc1ccccc1F)S(=O)(=O)c1ccc(C)cc1`, 21400 (active); that for `CCCn1nc2cc(C(=O)NCc3ccccc3)ccc2c1OCC`, 4050.
Under `CC1CCN(Cc2nc(-c3ccc(Cl)cc3)no2)CC1` stands 6270.
Under `Cc1cc(C(=O)OCC(=O)Nc2ccccc2Cl)c(C)o1` stands 8500.
As for `COC(=O)c1ccc(OCC(O)CN(CCO)CC(O)Cn2ccc3ccccc32)cc1` (stereo not given), the fluorescence intensity was 2540.
Under `CCN(C(=O)CSc1nc(N)cc(=O)[nH]1)C1CCS(=O)(=O)C1` (stereo not given) stands 3860.
`COc1ccc(-n2c(SCC(=O)Nc3ccc4c(c3)OCO4)nnc2C(C)N2CCCCC2)cc1` (stereo not given): the fluorescence intensity was 6740.
Under `c1cc(-c2ccc3[nH]ccc3c2)n2ccnc2c1` stands 3500.
The result for `Cn1c(NC(=O)c2ccco2)c(-c2ccccc2Cl)c(=O)c2ccccc21` reads 5600; that for `CCCCn1c(O)c(C(CC)=NCc2ccco2)c(=O)[nH]c1=O`, 22200 (active).
Under `COc1ncnc2c1ncn2CCCNCCN1CCOCC1` stands 3370; under `Cc1cc(Br)cn2c(Cc3ccsc3)c(-c3ccc(C#N)cc3)nc12`, 4980; under `O=S1(=O)CC(N2CCN(Cc3ccccc3F)CC2)CN1Cc1cn(Cc2cccc(C(F)(F)F)c2)nn1` (stereo not given), 4150.
As to `O=C(CSc1nnc2scc(-c3ccc(F)cc3)n12)NCc1ccco1`, the fluorescence intensity was 7830.
As to `O=S1(=O)CC(N2CCN(c3ccccn3)CC2)CN1Cc1ccc(F)cc1` (stereo not given), the fluorescence intensity was 5970.
The result for `Cc1ccc(-c2ccnc3nc(Sc4ncc(C(F)(F)F)cc4Cl)nn23)cc1` reads 23100 (active); that for `Cc1nc2c(-c3ccc(F)cc3)c(C)nn2c(C)c1CCC(=O)NCc1ccco1`, 5410; that for `Cc1nc2c(OCc3cccc(Cl)c3)cccn2c1N(C)CC1CC1`, 3860.
In the case of `COc1ccc(C(=O)Nc2cc(S(=O)(=O)N3CCCC3)ccc2Cl)cc1`, the fluorescence intensity was 3660.
The result for `CCOc1cccc(-c2nnc(SCC(=O)NC3CC3)n2C)c1` reads 5480; that for `O=C(NCc1ccccc1Cl)c1csc([C@@H]2O[C@H](CO)[C@@H](O)[C@H]2O)n1`, 3690.
Take `CCCc1[nH]nc2c1C(c1ccc(Br)s1)C(C#N)=C(N)O2` (stereo not given): the fluorescence intensity is 2790.
Under `Cc1cc(Br)cn2c(Cc3cccc(F)c3)c(-c3cccc(Br)c3)nc12` stands 5680.
The result for `OCc1nc(CO)n(Cc2ccccc2)n1` reads 20000 (active); that for `Brc1ccc(-c2nnc(-c3ccccc3)o2)o1`, 24200 (active).
The result for `O=C(CC(=O)c1cccnc1)c1ccccc1` reads 3800.
Turning to `CC1(C(=O)NS(=O)(=O)c2ccc3ccccc3c2)CCN1C(=O)C1(c2ccc(Cl)cc2)CCC1` (stereo not given), the fluorescence intensity is 3400.
As for `O=C(NCCc1ccccn1)c1ccc(COc2ccccc2)o1`, the fluorescence intensity was 19400 (active).
The result for `O=C(/C=C/NCc1ccc(F)cc1)c1ccccc1` reads 2490; that for `CCOC(=O)C1CCN(C(c2cc3cc(C)cc(C)c3[nH]c2=O)c2nnnn2C2CCCCC2)CC1` (stereo not given), 11300; that for `COc1ccccc1CCNC(=O)c1c(C)nn(CC(C)C)c1Cl`, 4680.
In the case of `Cc1noc(C)c1C(=O)N1CCC1(C)C(=O)NS(=O)(=O)c1ccc(C#N)cc1` (stereo not given), the fluorescence intensity was 3990.
Under `CC(C)(C)c1ccc(CN2C(=O)c3ccccc3S2(=O)=O)cc1` stands 3970; under `Cn1nnnc1SCC(=O)N1CCN(C(c2ccccc2)c2ccccc2)CC1`, 3570.
The result for `COc1ccc(CCCc2nnc(SCc3nc4ccccc4c(=O)[nH]3)n2C)cc1` reads 4610; that for `CCN(CC(=O)Nc1ccc2c(c1)OCCO2)Cc1cc(=O)oc2cc(C)c(C)cc12`, 10100; that for `CN(C)CCNC(=O)c1cccc(-c2cnc3c(NC=O)cc(-c4cccc(C(F)(F)F)c4)cn23)c1`, 3700.
For the molecule `CCOc1ccc(OCC)c(NC(=O)C(NS(=O)(=O)c2ccc3c(c2)oc(=O)n3C)C(C)C)c1` (stereo not given), the fluorescence intensity was 20600 (active).
Turning to `O=C(NCc1ccc(F)cc1)c1cc(C2CCCCN2C(=O)C2CCCCC2)on1` (stereo not given), the fluorescence intensity was 3660.
The result for `COC(=O)CCSc1nccn1Cc1ccccc1` reads 20500 (active); that for `Cc1ccc(NC(=O)NC2CCCCC2)cc1S(=O)(=O)N1CCOCC1`, 3370.
Under `O=C1NC[C@H](CCCCN2C[C@H](Cc3ccccc3)N(Cc3ccccc3)C(=O)C2=O)N(CCc2ccc(O)cc2)C1=O` stands 4050.
On to `O=C(NCc1cccnc1)c1ccccc1NC(=O)c1c(F)cccc1F`, for which the fluorescence intensity is 5910.
In the case of `Cc1ccc(CNC(=O)c2cc(-c3ccccc3C)n(CC3CC(c4cccc([N+](=O)[O-])c4)=NO3)n2)cc1` (stereo not given), the fluorescence intensity is 4220.
Under `O=C(NCCO)c1cccc(-c2cccc3nccn23)c1` stands 3960.
Take `O=C(NCCCN1CCOCC1)C1CCCN(S(=O)(=O)N2CCCCC2)C1` (stereo not given): the fluorescence intensity is 5550.
Under `CC(NCCc1ccc(S(N)(=O)=O)cc1)C(=O)NCc1ccccc1` (stereo not given) stands 3370; under `CCc1ccc(OC2(C)CCN(CCOc3ccc(C)cc3)C2)cc1` (stereo not given), 3880; under `COc1ccccc1Cc1c(-c2ccc(Cl)cc2)nc2c3ccccc3ccn12`, 6870.
The result for `COc1ccc(-c2ccc(Nc3ccc(S(=O)(=O)N4CCCC4)cc3)nn2)cc1OC` reads 22500 (active).
